These results are taken from paper PMC11984502, “A stress-responsive p38 signaling axis in choanoflagellates” (RSC Chemical Biology, 2025).

In all, about 1,200 compounds were measured (“% viability”: median about 1, lowest 2% from about 0.27 on). The list comes from a sample in which the lowest values are over-represented; it also holds similar structures and randomly drawn compounds. The numbers are fractions of the control, whatever unit the source prints.

The test system of the test is S. rosetta (SrEpac culture). The conditions noted are these: flow cytometry, 24 h, high-nutrient medium; 10 µM. (In general: A flow cytometer gives signals particle by particle.)
Regarding `CCCc1cc(-c2cncc(OCC(N)Cc3c[nH]c4ccccc34)c2)cc2c(C)n[nH]c12` (stereo not shown) [KMS_217], the “% viability” value turned out to be 0.
